This passage reports phenotypically active results from the supplement of paper PMC7411054.

Structures can show the parent of a compound that is named as a salt.

For the assay, the system named is HepG2-GM130-SQSTM1. Briefly: phenotypically active (imaging signature differs from DMSO and reproducible) at any of 0.3-9 uM (binary (1 = active, 0 = inactive)); higher = active. To be noted: treatment time: 24 h. The essentials:
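Live-cell features were measured per well and normalised to solvent control wells after fifteen gene-edited A549, HepG2 and WPMY1 reporter lines had been treated for 24 h at 0.3, 1, 3 or 9 µM in four wells each. A condition was deviating when ≥3 of 4 wells sat beyond the 95th percentile of control Euclidean distances. It was reproducible when the median replicate Pearson correlation exceeded the 95th percentile of non-replicates. Phenotypic activity demanded both.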
As to `CC(C)[N+](C)(CCC(C(N)=O)(c1ccccc1)c1ccccc1)C(C)C` [isopropamide-iodide], the phenotypically active was 0 (inactive).
In the case of `CC(C)N(CCC(C(N)=O)(c1ccccc1)c1ccccn1)C(C)C` (configuration not stated) [disopyramide] it was 0 (inactive); in that of `O=C1C[C@@H]2OCC=C3C[N+]4([O-])CC[C@]56c7ccccc7N1[C@H]5[C@H]2[C@H]3C[C@@H]64` (some centres not stated) [Genostrychnine base], 0 (inactive); in that of `C[C@@H]1CN([C@H]2CC[C@](C#N)(c3ccc(F)cc3)CC2)CC[C@]1(C(=O)O)c1ccccc1` [levocabastine], 0 (inactive).
In the case of `Cc1ccc(C[N+](C)(C)C)o1` [5-Methylfurmethiodide] it was 0 (inactive).
For `COc1cc2c3cc1Oc1cc(ccc1O)C[C@@H]1c4c(cc(OC)c(O)c4Oc4cccc(c4)C[C@@H]3N(C)CC2)CC[N+]1(C)C` [Tubocurarine chloride pentahydrate (+)] the value was 0 (inactive); for `CCCC(C)C1(CC)C(=O)N=C(S)NC1=O` (configuration not stated) [thiopental], 0 (inactive).
Turning to `C=C1[C@H]2C[C@@]3([C@@H]1O)[C@@H](C[C@@H]2O)[C@]12[C@@H]4C[C@H]3[C@H]1N(CC)C[C@]4(C)CC[C@@H]2O` [Napelline], the phenotypically active was 0 (inactive).
For the compound `CO[C@H](C)[C@](O)(C(=O)OCC1=CCN2CC[C@H](O)[C@@H]12)C(C)C` [Heliotrine], the phenotypically active is 0 (inactive).
Consider `C/C=C1\C[C@@H](C)[C@](O)(CO)C(=O)OCC2=CCN3CC[C@@H](OC1=O)[C@@H]23` [Retrorsine], for which the phenotypically active is 0 (inactive).
In the case of `CN(C)NC(=O)CCC(=O)O` [Daminozide] it was 0 (inactive); in that of `CN1[C@@H]2CC(=O)C[C@H]1[C@H](O)C2` [6-Hydroxytropinone], 0 (inactive); in that of `COc1ccc2c3c1O[C@H]1C(=O)CC[C@H]4[C@@H](C2)N(C)CC[C@]314` [hydrocodone], 0 (inactive).
In the case of `CCN(C(C)=O)c1cccc(-c2ccnc3c(C#N)cnn23)c1` [zaleplon] it was 0 (inactive); in that of `C[N+]1([O-])[C@@H]2C[C@@H](OC(=O)[C@H](CO)c3ccccc3)C[C@H]1[C@@H]1O[C@@H]12` (some centres not stated) [Genoscopolamine HBr], 0 (inactive); in that of `NCC1(CC(=O)O)CCCCC1` [gabapentin], 0 (inactive).
In the case of `CN1CCc2cc3c(cc2[C@H]1[C@@H]1OC(=O)c2c1ccc1c2OCO1)OCO3` [bicuculine] it was 0 (inactive); in that of `c1cncc(C2CC3CCN2CC3)c1` (configuration not stated) [RJR 2429 dihydrochloride], 0 (inactive); in that of `CC1=CC(=O)C2=C(C)C[C@H](O)[C@@H]3[C@H](OC(=O)[C@H]3C)[C@@H]12` [Austricine hydrate], 0 (inactive).
Take `C=C(C)[C@H]1CN[C@H](C(=O)O)[C@H]1CC(=O)O` [Kainic acid]: the phenotypically active was 0 (inactive).
In the case of `C[C@H]1CCC2(NC1)O[C@H]1C[C@H]3[C@@H]4CC[C@H]5C[C@@H](O[C@@H]6O[C@H](CO)[C@H](O[C@@H]7O[C@H](CO)[C@@H](O)[C@H](O[C@@H]8OC[C@@H](O)[C@H](O)[C@H]8O)[C@H]7O[C@@H]7O[C@H](CO)[C@@H](O)[C@H](O)[C@H]7O)[C@H](O)[C@H]6O)CC[C@]5(C)[C@H]4CC[C@]3(C)[C@H]1[C@@H]2C` (some centres not stated) [Tomatine] it was 0 (inactive); in that of `CN1[C@@H]2C[C@@H](OC(=O)[C@H](CO)c3ccccc3)C[C@H]1[C@@H]1O[C@@H]12` [Scopolamine hydrobromide], 0 (inactive).
